T cruzi growth-1: inhibitors of T. cruzi proliferation. inhibition, % at 8.34 µM. hit rate 5.9% among 77,000. T. cruzi beta-gal in NIH3T3, GalScreen luminescence, 90 h;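 active = mean inhibition above about 93%, with at least 55% of replicates each passing it, limit read from the data, passing the limit was not always enough; inconclusive = only one of those two conditions holds; inactive = neither condition holds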
C diff HTS: blocks growth of Clostridium difficile. hit rate 0.25% among 86,000. Clostridium difficile clinical isolate growth, OD600, 24 h; hits give low values. growth activity, negative = inhibition, % at 16 µg/mL (by protocol);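 active = mean growth activity at or below -80% and every replicate also at or below -80%; inconclusive = mean at or below -80% but some replicate above -80%; inactive = mean growth activity above -80%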
Pf Dd2 inh: P. falciparum Dd2 growth inhibition; AID 1159554; SYBR Green, 72 h; hits give low values; activity change, % at 10 µM; hit rate 2.3% among 94,000; in the data active = activity change below about -80%; inconclusive = no clear call, values can overlap the other calls
T cruzi growth-2: inhibitors of T. cruzi proliferation; shares compounds with T cruzi growth-1; T. cruzi beta-gal in NIH3T3, GalScreen luminescence, 90 h; inhibition, % at 8.35 µM; hit rate 72% among 5,600; AID 651739;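 active = mean replicate inhibition above about 95% and at least 55% of replicates individually reaching it, limit read from the data; inconclusive = only one of the two criteria is met; inactive = neither criterion is met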
T cruzi growth-3: inhibitors of T. cruzi proliferation; T. cruzi beta-gal in NIH3T3, GalScreen luminescence, 90 h; shares compounds with T cruzi growth-1; inhibition, % at 2.09 µM; hit rate 21% among 5,600; AID 651740;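 active = mean inhibition above about 95%, with at least 55% of replicates also reaching it, limit read from the data; inconclusive = meets just one of the two conditions; inactive = meets neither condition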
3T3 cytotox: kills mouse NIH/3T3 fibroblasts | NIH/3T3 viability, CellTiter-Glo ATP luminescence, 90 h | cytotoxicity (signal decrease), % at 8.35 µM | hit rate 14% among 5,600 | shares compounds with T cruzi growth-1;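 active = mean signal decrease across replicates above about 35% based on untreated-well scatter, with enough replicates individually passing, limit read from the data; inconclusive = no rule stated though some were filed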
3T3 cytotox 2: NIH/3T3 (mouse) viability loss. shares compounds with T cruzi growth-1. NIH/3T3 viability, CellTiter-Glo ATP luminescence, 90 h. inhibition, % at 24.9 µM. hit rate 56% among 5,600;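 active = mean loss of cell viability signal at or above a set limit, and enough replicates individually reaching it; inconclusive = meets only the mean limit or only the replicate share; inactive = meets neither condition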
Each line names hits and unclear results; the compound was inactive in the other large screens (follow-up assays come after a bar, where shown). The list is not random: actives were taken first. Their share in the collection is about 6.7%.

C[C@@H]1CN([C@H](C)CO)C(=O)c2cc(NC(=O)CCCN(C)C)ccc2O[C@@H]1CN(C)Cc1ccc(C(F)(F)F)cc1	none
C[C@H](CO)N1C[C@H](C)[C@H](CN(C)S(=O)(=O)c2cn(C)cn2)OCCCC[C@H](C)Oc2ccc(NC(=O)CCCN(C)C)cc2C1=O	none
Cc1ccc(S(=O)(=O)Nc2ccc3c(c2)C(=O)N([C@H](C)CO)C[C@@H](C)[C@@H](CN(C)S(=O)(=O)c2ccc(F)cc2)OCCCC[C@H](C)O3)cc1	none (no result: T cruzi growth-1)
C[C@@H]1CN([C@@H](C)CO)C(=O)c2cc(NC(=O)Nc3ccc(C(F)(F)F)cc3)ccc2O[C@@H](C)CCCCO[C@H]1CN(C)S(=O)(=O)c1ccc(Cl)cc1	T cruzi growth-1 103.3 | T cruzi growth-2 109.7 | T cruzi growth-3 109.3 | 3T3 cytotox inactive | 3T3 cytotox 2 inactive
COc1ccc(NC(=O)N(C)C[C@@H]2Oc3ccc(NC(=O)C4CC4)cc3C(=O)N([C@@H](C)CO)C[C@@H]2C)cc1	none
COc1ccc(S(=O)(=O)Nc2ccc3c(c2)CC(=O)N([C@H](C)CO)C[C@@H](C)[C@H](CN(C)Cc2ccc(C(F)(F)F)cc2)O3)cc1	T cruzi growth-1 inconclusive | T cruzi growth-2 102 | T cruzi growth-3 inactive | 3T3 cytotox inactive | 3T3 cytotox 2 59
CC(C)CC#Cc1cnc2c(c1)C(=O)N([C@@H](C)CO)C[C@@H](C)[C@@H](CN(C)C(=O)Nc1cc(F)ccc1F)O2	T cruzi growth-1 inconclusive | T cruzi growth-2 104 | T cruzi growth-3 inactive | 3T3 cytotox 36 | 3T3 cytotox 2 74
COc1ccccc1NC(=O)N1CCCCN2[C@H](CO)[C@H](c3ccc(C#Cc4ccccc4)cc3)[C@H]2C1	none
N#C[C@H]1[C@@H](c2ccccc2-c2ccccc2)[C@H](CO)N1C(=O)NC1CCCCC1	none (no result: T cruzi growth-1)
O=C(C[C@H]1CC[C@@H]2[C@H](COC[C@H](O)CN2S(=O)(=O)c2cccc(F)c2)O1)Nc1ccccc1	none (no result: T cruzi growth-1)
COc1ccc(S(=O)(=O)Nc2ccc3c(c2)CC(=O)N([C@H](C)CO)C[C@@H](C)[C@@H](CN(C)S(=O)(=O)c2ccc(C)cc2)O3)cc1	none
COc1ccc(C(=O)N2C[C@H]3[C@@H](c4ccccc42)[C@H](CO)N3Cc2ccc3c(c2)OCO3)cc1	T cruzi growth-1 inconclusive | T cruzi growth-2 inactive | T cruzi growth-3 inactive | 3T3 cytotox inactive | 3T3 cytotox 2 33
C[C@H](O)C#Cc1ccc2c(c1)O[C@@H](CN(C)C(=O)C1CCCCC1)[C@H](C)CN([C@H](C)CO)S2(=O)=O	none
COCC(=O)N1[C@H](C#N)[C@@H](c2ccccc2-c2ccccc2)[C@@H]1CO	none (no result: T cruzi growth-1)
C[C@@H]1CN([C@@H](C)CO)C(=O)c2cc(NC(=O)c3ccncc3)ccc2O[C@@H](C)CCCCO[C@H]1CN(C)C(=O)Nc1cccc2ccccc12	none
Cc1ccc(S(=O)(=O)N(C)C[C@H]2OCCCC[C@H](C)Oc3ccc(NC(=O)Nc4ccc(C(F)(F)F)cc4)cc3C(=O)N([C@@H](C)CO)C[C@@H]2C)cc1	none (no result: T cruzi growth-1)
O=C(NCC[C@@H]1CC[C@@H](NC(=O)C2CC2)[C@H](CO)O1)c1cc(Cl)cc(Cl)c1	none (no result: T cruzi growth-1, Pf Dd2 inh)
C[C@@H]1CCCCO[C@H](CN(C)S(=O)(=O)c2ccccc2)[C@H](C)CN([C@@H](C)CO)C(=O)c2cc(NC(=O)c3ccccc3)ccc2O1	none (no result: C diff HTS)
Cc1ccc(S(=O)(=O)N(C)C[C@H]2Oc3ccc(NS(=O)(=O)c4ccc(Cl)cc4)cc3C(=O)N([C@H](C)CO)C[C@H]2C)cc1	T cruzi growth-1 99.8 | T cruzi growth-2 96.4 | T cruzi growth-3 inactive | 3T3 cytotox inactive | 3T3 cytotox 2 36.0
COc1ccc(NC(=O)Nc2ccc3c(c2)C(=O)N([C@@H](C)CO)C[C@@H](C)[C@H](CN(C)Cc2ccc(Cl)c(Cl)c2)OCCCC[C@@H](C)O3)cc1	T cruzi growth-1 126 | T cruzi growth-2 100 | T cruzi growth-3 117 | 3T3 cytotox inactive | 3T3 cytotox 2 inactive
COc1ccc(-c2ccc3c(c2)O[C@@H](CN(C)C(=O)Nc2ccccc2F)[C@@H](C)CN([C@H](C)CO)S3(=O)=O)cc1	T cruzi growth-1 97, Pf Dd2 inh -86 | T cruzi growth-2 106 | T cruzi growth-3 inactive | 3T3 cytotox 48 | 3T3 cytotox 2 39
Cc1noc(C)c1S(=O)(=O)Nc1ccc2c(c1)C(=O)N([C@H](C)CO)C[C@H](C)[C@H](CN(C)S(=O)(=O)c1ccc(Cl)cc1)OCCCC[C@@H](C)O2	none
CN(C)C(=O)c1cccc(-c2ccc([C@H]3[C@H](CO)N4CCCCN(C(=O)C5CCC5)C[C@@H]34)cc2)c1	T cruzi growth-1 102 | T cruzi growth-2 99 | T cruzi growth-3 inconclusive | 3T3 cytotox inactive | 3T3 cytotox 2 inactive
C[C@H](CO)N1C[C@H](C)[C@H](CN(C)Cc2ccc3c(c2)OCO3)OCCCC[C@H](C)Oc2ccc(NC(=O)C3CCCCC3)cc2C1=O	none
C[C@@H]1CN([C@@H](C)CO)C(=O)c2cc(NC(=O)c3ccccc3)ccc2O[C@@H](C)CCCCO[C@H]1CN(C)C(=O)CCCN(C)C	none
COc1ccc(NC(=O)Nc2ccc3c(c2)C(=O)N([C@H](C)CO)C[C@@H](C)[C@@H](CN(C)S(=O)(=O)c2ccccc2)OCCCC[C@H](C)O3)cc1	none
C[C@H](CO)N1C[C@H](C)[C@H](CN(C)C(=O)Nc2ccc3c(c2)OCO3)Oc2cc(C#Cc3cccnc3)ccc2S1(=O)=O	T cruzi growth-1 101, Pf Dd2 inh inconclusive | T cruzi growth-2 inactive | T cruzi growth-3 inactive | 3T3 cytotox inactive | 3T3 cytotox 2 inactive
C[C@@H]1CN([C@H](C)CO)C(=O)Cc2cc(NS(=O)(=O)c3ccc(Cl)cc3)ccc2O[C@H]1CN(C)CC1CCCCC1	T cruzi growth-1 106.3 | T cruzi growth-2 95.9 | T cruzi growth-3 inconclusive | 3T3 cytotox inactive | 3T3 cytotox 2 106.3
COc1ccc(S(=O)(=O)Nc2ccc3c(c2)CC(=O)N([C@H](C)CO)C[C@H](C)[C@H](CN(C)Cc2ccc4c(c2)OCO4)O3)cc1	none
C[C@H]1CN([C@@H](C)CO)S(=O)(=O)c2ccc(Br)cc2O[C@H]1CN(C)Cc1ccccc1	none
C[C@@H]1CN([C@H](C)CO)C(=O)c2ccccc2-c2ccccc2CO[C@H]1CN(C)S(=O)(=O)c1cccc(C#N)c1	T cruzi growth-1 inconclusive | T cruzi growth-2 inactive | T cruzi growth-3 inactive | 3T3 cytotox inactive | 3T3 cytotox 2 inactive
C[C@@H]1CN([C@@H](C)CO)S(=O)(=O)c2ccc(C3=CCCC3)cc2O[C@@H]1CN(C)C(=O)c1ccc(F)cc1	none (no result: T cruzi growth-1)
CCCC#Cc1ccc2c(c1)O[C@H](CN(C)C(=O)c1ccccc1)[C@H](C)CN([C@@H](C)CO)S2(=O)=O	T cruzi growth-1 96 | T cruzi growth-2 102 | T cruzi growth-3 inactive | 3T3 cytotox inactive | 3T3 cytotox 2 26
C/C=C/c1cnc2c(c1)C(=O)N([C@H](C)CO)C[C@H](C)[C@H](CN(C)C(=O)Nc1ccccc1F)O2	none
COc1ccccc1C#Cc1ccc([C@@H]2[C@@H](C#N)N(C(=O)C3CC3)[C@H]2CO)cc1	T cruzi growth-1 99 | T cruzi growth-2 108 | T cruzi growth-3 inactive | 3T3 cytotox inactive | 3T3 cytotox 2 34

From PubChem
